Several values for one entry are separate records, joined by “and”; a condition that tells them apart may be missing. Identical values can stand only once. Among all 350,000 compounds or so, about 31,000 (8.9%) were called active. About 15% were inconclusive and are not listed. This excerpt belongs to a sample that is enriched for actives. Values without a mark were called inactive. Calls come from the whole dose curve; as a rule, active = well fitted inhibition curve with a large enough effect; inconclusive = small, poorly fitted or top-dose-only effect; inactive = no such curve, though single readings can be large or run the other way.
target: Histone-lysine N-methyltransferase EHMT2 (Homo sapiens) (UniProt Q96KQ7); assay: qHTS Assay for Inhibitors of Histone Lysine Methyltransferase G9a; details: G9a H3K9 monomethylation, AlphaScreen, 2 h; series mostly up to 59 µM; activity, negative = inhibition: at the top concentration; note: nearly all actives have a fitted effect of over 75% in size
Sequence (Q96KQ7 913-1193 limits assumed): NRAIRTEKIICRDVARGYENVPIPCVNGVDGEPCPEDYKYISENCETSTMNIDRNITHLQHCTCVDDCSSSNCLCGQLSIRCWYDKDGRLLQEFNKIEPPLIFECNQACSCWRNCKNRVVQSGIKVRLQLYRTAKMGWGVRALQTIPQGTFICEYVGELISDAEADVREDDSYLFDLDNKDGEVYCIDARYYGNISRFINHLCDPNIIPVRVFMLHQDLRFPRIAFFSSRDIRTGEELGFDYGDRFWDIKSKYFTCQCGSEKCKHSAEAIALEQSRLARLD
Method in brief: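 Enzyme 20 nM + cpd, 15 min RT; add b-H3K9 pep 500 nM / SAM 20 uM; 2 h RT; anti-H3K9me1 Ab 0.5 ug/mL + SA donor / anti-rabbit acceptor beads 20 ug/mL each, 10 min; AlphaScreen read.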
% is set by controls: 0 for no effect and ±100 for the full control effect; potency is the fitted concentration of half-maximal effect.

Row | Compound | activity, negative = inhibition | Potency
1 | COc1cccc(OCC(=O)Nc2ccccc2C(N)=O)c1 | 6.62% [at 12.7 µM] | –
2 | O=C(c1ccco1)N1CCC2(CC1)CCN(c1ncccn1)CC2 | 4.8% [at 12.7 µM] | –
3 | Cc1cccc(NC(=S)Nc2ccc(Br)cc2)c1 | 21.1% | –
4 | Oc1ccc2ccccc2c1N=Nc1nccs1 | 12.3% [at 0.501 µM] | –
5 | COc1cccc(-n2c(=S)[nH]c3c(oc4ccccc43)c2=O)c1 | – | 44.7 µM (active)
6 | COc1ccc(C(=O)Nc2c(Cl)cc(Cl)cc2C(=O)N2CCC(C)CC2)cc1 | 14.3% | –
7 | Cc1ccc(S(=O)(=O)c2ccc(Oc3ccccc3)cc2)cc1 | 65.5% | –
8 | Oc1ccc(N=Cc2sc3ccccc3c2Cl)cc1 | – | 10 µM (active)
9 | O=C(Nc1ccccc1)Nc1nc2ccccc2s1 | -5.29% [at 102 µM] | –
10 | O=C(NCCCN1CCOCC1)c1cc(-c2ccc(Cl)cc2)on1 | 16.3% | –
11 | Cc1nc2ccccc2c(=O)n1NC(=O)c1ccc(Cl)c([N+](=O)[O-])c1 | -4.51% [at 2.33 µM] | –
12 | CCOC(=O)N1CCN(C(=O)c2n[nH]c(=O)c3ccccc23)CC1 | 8.06% [at 12.7 µM] | –
13 | CC1CN(C(=O)N2CCC(C(=O)NCc3cccs3)CC2)c2ccccc2O1 (stereo unspecified) | 5.28% | –
14 | Cc1ccc(C(=O)N/N=C\c2cc(Br)c(Br)o2)cn1 | – | 50.1 µM (active)
15 | COc1ccc(S(=O)(=O)N2CCOCC2)cc1NC(=O)CSc1cc(C)ccc1C | 3.19% [at 0.501 µM] | –
16 | O=C(COC(=O)Cc1ccccc1F)NCCc1ccccc1 | -6.48% [at 2.33 µM] | –
17 | COc1ccc(OCCn2ccnc2C)cc1 | – | 8.91 µM (active)
18 | CCOc1ncccc1C(=O)NNC(=O)c1cccc(S(=O)(=O)Nc2ccccc2OC)c1 | -0.541% [at 102 µM] | –
19 | CCOC(=O)CNC(=O)CSc1nnc(-c2cccc(OC)c2)n1CC | – | 50.1 µM (active)
20 | COc1ccccc1C(=O)NC(CCSC)C(=O)NNC(=O)c1ccccc1C (stereo unspecified) | 25.8% [at 0.501 µM] | –
21 | Cc1ccccc1OCC(=O)Nc1nnc(S(=O)(=O)N2CCCC2)s1 | – | 2.24 µM (active)
22 | Cc1ccc(N=C2SCCCN2C(=O)c2cccc(N3C(=O)CCC3=O)c2)cc1Cl | 10.1% [at 0.501 µM] | –
23 | COc1ccccc1CNC(=O)CCn1c(=O)c2ccccc2n(CC(=O)Nc2ccc(Br)cc2F)c1=O | -30.5% | –
24 | COc1ccc(CCn2c(-c3ccco3)nc3nc4ccccc4nc32)cc1OC | -36.8% [at 12.7 µM] | –

Row | Compound | activity, negative = inhibition | Potency
25 | Cc1nnc(N2CCCC(C(=O)NCCN(C)C)C2)c2nn(-c3ccccc3)c(C)c12 (stereo unspecified) | -30.8% | –
26 | CCc1cccc(NC(=O)CSc2nccn2C)c1 | -3.93% | –
27 | CCOc1ncccc1C(=O)OCC(=O)Nc1cccc(S(=O)(=O)N2CCCCCC2)c1 | -1.01% [at 2.33 µM] | –
28 | COc1ccc(OC)c(-c2csc(-c3c(N)c(C(=O)c4ccccc4)n4ccccc34)n2)c1 | 6% | –
29 | CC(=O)Cn1cnc2c(cnn2-c2ccccc2)c1=O | 1.7% [at 102 µM] | –
30 | O=C(COc1ccc(Cl)cc1)Nc1ccc2oc(=O)ccc2c1 | 14.1% [at 102 µM] | –
31 | Cc1cc(C)c2[nH]c(=O)c(CN(Cc3ccccc3)C(=S)NCCCN(C)C)cc2c1 | – | inactive
32 | CC1=C(C(N)=O)C(c2ccc3c(c2)OCO3)n2nc(-c3cccc(C)c3)nc2N1 (stereo unspecified) | – | 0.355 µM (active)
33 | Cc1ccc(C(=O)Nc2nc(-c3ccccc3)ns2)cc1 | -3.13% | –
34 | CCOC(=O)c1c(C)oc2nc(C)nc(Nc3ccc(CC)cc3)c12 | -15% | –
35 | COc1ccc(CCNC(=O)CCc2c(C)nc3c(c(C)nn3-c3ccc(C)c(C)c3)c2C)c(OC)c1OC | -1.62% | –
36 | O=C(C1CCN(S(=O)(=O)c2cnc[nH]2)CC1)N1CCN(Cc2ccc3c(c2)OCO3)CC1 | -12% [at 12.7 µM] | –
37 | CC(=O)Nc1ccc(Nc2cc(C)nc(Nc3ccc(NC(C)=O)cc3)n2)cc1 | -6.09% [at 2.33 µM] | –
38 | S=c1ccc2ccccc2[nH]1 | – | 4.47 µM (active)
39 | C=CCN(CC=C)CCOc1ccccc1[N+](=O)[O-] | – | 17.8 µM (active)
40 | Brc1ccc(C2=NCCC(c3ccccc3)O2)cc1 (stereo unspecified) | 15.4% [at 102 µM] | –
41 | Cc1cc(C(=O)OCC(=O)Nc2ccccc2Cl)c(C)o1 | -9.85% [at 12.7 µM] | –
42 | Cc1cc2c(c(=O)n1Cc1ccccc1)C1O[C@](CCCCN3C(=O)c4ccccc4C3=O)(Cc3ccccc31)O2 | -0.249% [at 2.33 µM] | –
43 | Cc1ccc(-n2cc(CN(C)Cc3nccn3C)c(-c3cccc(C)c3)n2)cc1 | – | 39.8 µM (active)
44 | Cc1cccc(-n2c(Cc3cc(=O)[nH]c(=O)[nH]3)nnc2SCC(=O)Nc2cccc(C(F)(F)F)c2)c1 | 15.1% [at 102 µM] | –
45 | O=C(O)C1CCCN1S(=O)(=O)c1ccc(Br)cc1 (stereo unspecified) | -11.1% [at 0.501 µM] | –
46 | CC(C)NC(=S)N1CCN(S(C)(=O)=O)CC1 | 11.9% | –
47 | NC(=NC(=O)c1ccccc1)N1CCOCC1 | 3.07% | –
48 | COc1cccc(NC(=O)Nc2ccc3c(c2)N(C)C(=O)c2ccccc2S3)c1 | -33.9% | –

Row | Compound | activity, negative = inhibition | Potency
49 | O=C(CNS(=O)(=O)c1ccc2c(c1)OCCCO2)N1CCN(c2ccc(F)cc2)CC1 | 24.8% [at 12.7 µM] | –
50 | O=C(N[C@@H](Cc1c[nH]c2ccccc12)C(=O)O)OCC1c2ccccc2-c2ccccc21 | -0.61% [at 0.501 µM] | –
51 | COCCCNC(=S)NC(=O)c1ccccc1 | 6.49% | –
52 | Cc1ccc2c(c1)C1CN(C)CCC1N2S(=O)(=O)c1cccc(F)c1 (stereo unspecified) | 10.1% | –
53 | COC(=O)CN1C(=O)C(C)(C)Oc2ccc(C(=O)Nc3cccc(OC)c3)cc21 | 15.9% [at 102 µM] | –
54 | Cc1cccc(NC(=O)Cn2c(C(F)(F)F)nc3ccccc32)c1C | 4.54% | –
55 | O=c1[nH]c(=S)[nH]c2[nH]c(=S)[nH]c12 | – | 1.58 µM (active) and 1.26 µM (active)
56 | COc1cc(/C=C(\C#N)c2nc3c(s2)CC(C)CC3)ccc1O (stereo unspecified) | – | 50.1 µM (active)
57 | CCCCNC(=O)CCn1c(=S)[nH]c2cc3c(cc2c1=O)OCO3 | 5.03% [at 0.0925 µM] | –
58 | CC(C)(C)C(=O)NCCCNc1ccc([N+](=O)[O-])cc1 | -3.86% | –
59 | COc1ccc(OC)c(NC(=O)C2CCCN(S(=O)(=O)c3ccc4c(c3)CCCC(=O)N4)C2)c1 (stereo unspecified) | -27.3% | –
60 | O=S(=O)(O)Oc1c[nH]c2ccccc12 | – | 2.51 µM (active)
61 | Cc1cc(F)ccc1NS(=O)(=O)c1ccc(-n2cccn2)cc1 | -7.8% | –
62 | CCc1nc(Nc2ccc3nccnc3c2)c2oc3ccccc3c2n1 | -36.3% | –
63 | S=C(NCCCc1cnc[nH]1)NCCCN(Cc1ccc(Cl)c(Cl)c1)c1ccc(Br)cn1 | – | 25.1 µM (active)
64 | C[C@@H](NC(=O)c1nc[nH]c1C(=O)N1CCN(C(=O)OC(C)(C)C)CC1)c1ccccc1 | 4.62% [at 2.33 µM] | –
65 | COc1ccc(Nc2nc(Cl)nc(NCc3ccco3)n2)cc1 | 8.73% | –
66 | O=C(CN1C(=O)NC2(CCCCC2)C1=O)N1CCN(C(=O)c2cccs2)CC1 | -17% [at 2.33 µM] | –
67 | COC(=O)c1ccccc1NC(=O)Cn1c(=O)n(-c2cccc(C(F)(F)F)c2)c(=O)c2c(C)c(C)sc21 | -5.38% | –
68 | S=C(NCc1ccco1)Nc1ccc2c(c1)OCCO2 | – | 44.7 µM (active)
69 | O=C(CS(=O)(=O)c1cccc2nsnc12)N1CCN(c2cccc(Cl)c2)CC1 | 4.58% | –
70 | Cc1ccc(C2SCC(=O)N2c2ccccc2)cc1 (stereo unspecified) | -19.3% [at 102 µM] | –
71 | COc1ccc(-n2nnc(-c3nsc(NC(=O)c4ccc(C)c(C)c4)n3)c2C)cc1Cl | -27.3% | –
72 | COc1ccc(Cc2nnc(NC(=O)Cc3cccs3)s2)cc1 | – | 39.8 µM (active)

Row | Compound | activity, negative = inhibition | Potency
73 | CCOC(=O)c1c(NC(=O)COc2cc(C)ccc2C(C)C)sc(C)c1C | – | 1.78 µM (active)
74 | C=CS(=O)c1sc(Cl)c(N2CCOCC2)c1[N+](=O)[O-] (stereo unspecified) | – | 1.58 µM (active)
75 | Nc1nc(SCC(=O)NN(c2ccccc2)c2ccccc2)n[nH]1 | 8.39% | –
76 | CC(OC(=O)CN1C(=O)COc2ccccc21)C(=O)NCc1ccc(F)cc1 (stereo unspecified) | -0.855% [at 102 µM] | –
77 | Cc1ccc(OCC(=O)Nc2ccc(OCc3cc(=O)n4c(C)csc4n3)cc2)cc1C | 29% | –
78 | CC(C(=O)NC1CCCC1)N1CCN(S(=O)(=O)c2ccccc2Cl)CC1 (stereo unspecified) | 1.28% [at 0.501 µM] | –
79 | COc1ccc(-c2nc(C)c(CCNC(=O)c3ccc(C(F)(F)F)cc3)s2)cc1OC | -3.85% | –
80 | Cc1cccc(NC(=O)CSc2nc3c([nH]c4ccccc43)c(=O)n2-c2cc(C)cc(C)c2)c1 | 2.1% | –
81 | CN(CCO)S(=O)(=O)c1ccc2c(c1)C(=O)c1cc(S(=O)(=O)N(C)CCO)ccc1-2 | 6.15% [at 0.501 µM] | –
82 | COc1cccc(CNC(=O)C(=O)NCCC2CCCCN2S(=O)(=O)c2ccc(C)cc2)c1 (stereo unspecified) | 0.971% [at 0.501 µM] | –
83 | O=C(N/N=C\c1ccc(Br)cc1)c1ccc(Cn2cccn2)o1 | 12.6% | –
84 | NC(=O)C1CCN(C(=O)c2ccc(F)c(S(=O)(=O)N3CCOCC3)c2)CC1 | 2.82% [at 2.33 µM] | –
85 | CC12CCC(=O)N1C(C(=O)Nc1ccc(F)c(F)c1F)CS2 (stereo unspecified) | 13.3% [at 12.7 µM] | –
86 | O=S(=O)(NCc1ccc(Cl)cc1Cl)c1cccs1 | 14.7% [at 0.501 µM] | –
87 | CN(C)CCCN(C(=O)c1ccc(S(=O)(=O)N2CCCCCC2)cc1)c1nc2cc3c(cc2s1)OCCO3 | – | 44.7 µM (active)
88 | COc1ccc(Cl)cc1-n1c(=S)sc2c(=O)n(-c3ccc(F)cc3)c(SCC(=O)O)nc21 | – | 28.2 µM (active)
89 | O=C(NCc1ccncc1)C1CCCN(S(=O)(=O)c2ccc(Br)cc2)C1 (stereo unspecified) | -5.72% [at 102 µM] | –
90 | Cc1cc(=O)[nH]c(=S)[nH]1 | -41.8% [at 2.33 µM] | –
91 | CN(Cc1cccs1)C(=O)CN1C(=O)c2ccccc2S1(=O)=O | -6.03% [at 2.33 µM] | –
92 | CCCCN(CC)CCCNC(=O)Cn1ncc2c([nH]c3ccc(C)cc32)c1=O | -32.3% | –
93 | CC1(C)O[C@@H]2[C@H](O1)[C@@H](CO)O[C@H]2n1c(N2CCCCC2)nc2c(N)ncnc21 | 9.14% [at 0.501 µM] | –
94 | Cc1cc(-c2ccc(/C=N/n3cnnc3)o2)c([N+](=O)[O-])cc1C | – | 50.1 µM (active)
95 | Cc1sc2nc(CSCC(=O)NC3CCCCC3)[nH]c(=O)c2c1C | -8.21% [at 0.501 µM] | –
96 | COc1ccccc1C1=CC(=O)C[C@H](c2ccc(F)cc2)C1 | -10.3% [at 0.501 µM] | –

— PubChem BioAssay AID504332 (National Center for Advancing Translational Sciences (NCATS), 2011)
